Assay outcomes from PubChem BioAssay.
In the library only some 3.1% were active in any assay of this set; here they are far more common.
PPC-1+TRAIL kill: kills PPC-1 cancer cells in the presence of TRAIL | PPC-1 cells + TRAIL, ATPLite viability luminescence | cell killing (% activity), % at 4 µM or 5 µM | hit rate 0.41% among 220,000;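 active means cell killing above 50% in the first pass at 4 µM, then a duplicate retest at 5 µM averaging 50% or more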;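 further: plate controls were cells with TRAIL plus DMSO for no effect and medium-only wells lacking cells for full effect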
KKLEB tox: reduces viability of KKLEB cystic fibrosis airway cells; activity change (cytotoxicity), % at 5 µM; hit rate 0.36% among 360,000; KKLEB CF airway cells viability, ATPlite luminescence, overnight; hits give low values; cells stimulated with P. aeruginosa culture filtrate; AID 602141;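 active means corrected activity change at or below -50% at 5 µM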
HIF-2a block: HIF-2a inhibition; hit rate 0.72% among 360,000; 786-0 RCC cells HIF-2a reporter, luciferase luminescence, overnight; inhibition, % at 18.8 µM;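 active means inhibition of the luminescence signal of 40% or more relative to plate controls, in a single-dose primary screen at 18.75 µM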
Peg3 prom inh: Peg3 promoter activity inhibition; HeLa PEG-Prom luciferase reporter, luminescence, overnight; inhibition, % at 20 µM; hit rate 1.7% among 360,000; AID 588405;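 active means inhibition of at least 50% at 20 µM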
CF NFkB inh: cystic fibrosis NF-kB activation inhibition. KKLEB NF-kB-GFP reporter, PAF-induced, GFP fluorescence overnight. inhibition, % at 5 µM. hit rate 0.86% among 360,000. AID 588850;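 active means at least 50% inhibition at 5 µM, scaled per plate between neutral and stimulator controls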;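 further: PAF is a Pseudomonas aeruginosa culture filtrate used as stimulus; plate controls were PAF-stimulated DMSO wells for no effect and unstimulated DMSO wells for full effect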
C8 TRAIL sens: sensitizes caspase-8 expressing cells to TRAIL | hit rate 1% among 360,000 | inhibition (viability loss, TRAIL sensitization), % at 10 µM | NB7+C8 cells + TRAIL, ATPlite viability luminescence;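 active means compounds causing at least 50% loss of cell viability in the single-dose screen, relative to plate controls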
Mdm2-MdmX confirm: Mdm2/MdmX (human) interaction inhibition, confirmed; hit rate 99% among 740; SaOS-2 split-luciferase Mdm2/MdmX complementation, luminescence; shares compounds with HIF-2a block; inhibition, % at 8 µM; AID 504601;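 active means mean inhibition of the luminescence signal across two replicates at or above 26 percent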
Target sequence (O15151 whole entry, looked up): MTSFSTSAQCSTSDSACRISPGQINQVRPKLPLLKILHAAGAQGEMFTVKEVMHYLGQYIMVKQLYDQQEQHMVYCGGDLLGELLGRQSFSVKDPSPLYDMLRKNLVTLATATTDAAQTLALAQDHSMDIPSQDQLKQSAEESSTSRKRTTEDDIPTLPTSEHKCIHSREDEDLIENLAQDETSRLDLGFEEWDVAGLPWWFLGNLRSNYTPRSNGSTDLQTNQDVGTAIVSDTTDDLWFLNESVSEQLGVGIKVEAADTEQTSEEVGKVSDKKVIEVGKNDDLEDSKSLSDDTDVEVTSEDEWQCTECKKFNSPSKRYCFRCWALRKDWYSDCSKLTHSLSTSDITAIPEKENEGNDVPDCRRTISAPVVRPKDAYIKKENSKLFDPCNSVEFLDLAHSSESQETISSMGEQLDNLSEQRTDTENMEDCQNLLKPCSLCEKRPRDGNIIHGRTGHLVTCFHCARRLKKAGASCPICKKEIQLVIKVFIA
Target sequence (Q00987 whole entry, looked up): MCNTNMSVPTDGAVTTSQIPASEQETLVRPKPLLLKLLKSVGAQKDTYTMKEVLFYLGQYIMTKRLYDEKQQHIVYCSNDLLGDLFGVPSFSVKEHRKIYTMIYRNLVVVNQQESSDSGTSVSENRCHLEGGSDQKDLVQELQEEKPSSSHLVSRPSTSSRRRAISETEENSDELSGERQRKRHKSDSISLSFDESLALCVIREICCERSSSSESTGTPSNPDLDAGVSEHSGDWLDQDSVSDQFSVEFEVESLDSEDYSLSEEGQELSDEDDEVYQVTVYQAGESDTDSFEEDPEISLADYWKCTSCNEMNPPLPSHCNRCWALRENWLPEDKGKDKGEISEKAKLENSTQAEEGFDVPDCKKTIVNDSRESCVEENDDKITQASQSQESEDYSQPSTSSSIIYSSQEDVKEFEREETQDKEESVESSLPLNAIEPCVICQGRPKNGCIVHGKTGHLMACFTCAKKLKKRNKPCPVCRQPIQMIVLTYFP
HIF-2a inh conf: HIF-2a inhibition, single concentration confirmation; shares compounds with HIF-2a block; 786-0 RCC cells, HIF-2a luciferase reporter luminescence, overnight; inhibition, % at 18.8 µM; hit rate 56% among 1,800;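 active means mean inhibition across four replicates of at least 40 percent at the single tested concentration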
HIF-1a cs: inhibits HIF-1a reporter, a counter-screen for HIF-2a inhibitors; AID 651589; MiaPaCa-2 HIF-1a luciferase reporter, desferoxamine, overnight; inhibition, % at 18.8 µM; hit rate 72% among 1,800; shares compounds with HIF-2a block;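 active means mean inhibition of the reporter signal across four replicates at the single tested dose of 50% or more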
Active calls of the source: *; / = no result given.

SMILES	PPC-1+TRAIL kill	KKLEB tox	HIF-2a block	Peg3 prom inh	CF NFkB inh	C8 TRAIL sens	Mdm2-MdmX confirm	HIF-2a inh conf	HIF-1a cs
Cc1ccsc1C(=O)NC1CCCN(Cc2ccc(Cl)cc2)C1 (configuration not stated)	/	-3	-12	7	22	5	/	/	/
CCCCN(CC)Cc1ccc(CNC(=S)Nc2ccc(C)cc2Cl)o1	4	-8	84*	-10	3	11	/	60*	60*
CCN(C(=O)COC(=O)c1ccc(SC)cc1OC)C1CCS(=O)(=O)C1 (configuration not stated)	/	-4	18	1	3	-4	/	/	/
Cn1cc([N+](=O)[O-])c(C(=O)Nc2ccn(C34CC5CC(CC(C5)C3)C4)n2)n1	27	-2	49*	7	28	-6	/	60*	57*
CC(C(=O)N(C)Cc1cccc(F)c1)N1CCN(S(=O)(=O)c2ccc3c(c2)OCCCO3)CC1 (configuration not stated)	/	-18	16	5	22	-6	/	/	/
Cn1nnnc1Sc1ncnc2scc(-c3cccc(Br)c3)c12	/	-52*	82*	94*	80*	25	103*	97*	102*
CCN(c1ccccc1)S(=O)(=O)c1ccc(NC(=O)c2nc(S(C)(=O)=O)ncc2Cl)cc1	/	-101*	92*	108*	102*	91*	102*	/	/
C(#CC12CC3CC(CC(C3)C1)C2)CN1CCOCC1	3	-4	41*	2	4	-2	/	4	-6
CCCC[C@H](CN[C@@H](CNC)[C@H](C)CC)NCCC12CCC(CC1)C2	/	-1	-7	102*	-12	11	103*	/	/
Cc1nc2cc(-c3ccc(Cl)cc3)nn2c(C)c1CCC(=O)NC(C)c1ccc2c(c1)OCCO2 (configuration not stated)	15	-5	82*	9	-1	4	/	93*	89*
CC(=O)Nc1ccc(OS(=O)(=O)c2c(C)cc(C)cc2C)cc1	5	-8	50*	31	8	-1	/	55*	7
O=c1c(Br)c(Br)cnn1-c1ccccc1	33	-85*	96*	108*	90*	97*	/	99*	107*
COc1ccc(/C=C/C(O)=C2/C(=O)N(C)C3(C)CC2c2ccccc2O3)cc1 (configuration not stated)	20	-6	54*	29	7	9	/	-5	54*
CCOC(=O)C(C)(C)N(Cc1ccccc1C)S(=O)(=O)c1ccc(Cl)c([N+](=O)[O-])c1	-18	-1	40*	100*	2	-15	/	21	42
COc1ccccc1Nc1ccc(NC(=O)c2cccc([N+](=O)[O-])c2C)cc1	/	-14	-158	-98	-5	7	/	/	/
CC(C)(C)c1ccc(C(=O)N2CCC2(C)C(=O)NCc2ccc3c(c2)OCO3)cc1 (configuration not stated)	/	-5	6	-2	13	0	/	/	/
CC(=O)C(=Cc1ccc(-c2ccccc2)cc1)C(=O)c1ccccc1	/	/	65*	/	/	31	/	-19	103*
NCc1cc2c3c(c1)CCCN3CCC2	/	5	1	5	-17	-27	/	/	/
Cc1ccc(S(=O)(=O)N2[C@H](CC(=O)c3cccc4ccccc34)OC[C@@H]2C)cc1	/	/	-7	/	/	-10	/	/	/
CCOc1ccc(-c2noc(CCC(=O)O)n2)cc1	-9	-13	75*	-15	-5	4	/	81*	69*
CCOc1ccc(N(CC(=O)Nc2ccc(C)c(C)c2)S(C)(=O)=O)cc1	/	9	-266	-234	-14	-5	/	/	/
COc1cccc(C(=O)Nc2ccc(C)cc2)c1	22	12	-316	-201	6	28	/	/	/
CCOC(=O)CCN(C(=O)Nc1ccccc1)C1CCCCC1	/	-1	-43	-40	-10	10	/	/	/
COCC(=O)N1C[C@H](C)[C@H](OC)CN(C)C(=O)c2cc(NC(=O)Nc3cccc(F)c3)ccc2OC[C@@H]1C	/	/	-1	/	/	4	/	/	/
Cc1cc(C(N)=O)c2ccccc2n1	-6	10	12	13	8	-12	/	/	/
SMILES	PPC-1+TRAIL kill	KKLEB tox	HIF-2a block	Peg3 prom inh	CF NFkB inh	C8 TRAIL sens	Mdm2-MdmX confirm	HIF-2a inh conf	HIF-1a cs
COCCn1c(N)c(S(=O)(=O)c2cccs2)c2nc3ccccc3nc21	6	9	14	13	-7	-49	/	/	/
O=C(c1ccccc1)c1c2c(cc3sc4ccccc4[n+]13)-c1cccc3cccc-2c13	14	-36	77*	101*	-29	-10	/	56*	98*
CCn1c(-c2ccc(N)cc2)nc2ccccc21	-18	-10	-148	-117	19	10	/	/	/
O=C(NCc1ccccc1)c1ccc(NC(=O)C2CCC2)cc1	/	12	-24	-37	-12	-14	/	/	/
NC(=O)COC(=O)CCCSc1nc2ccccc2s1	-10	10	57*	1	-12	7	/	76*	39
Cc1ccc(S(=O)(=O)C(NC(=O)c2ccccc2)=C(Cl)Cl)cc1	/	-6	41*	52*	7	6	/	13	82*
O=S(=O)(c1ccc2c(c1)C(=NO)c1cc(S(=O)(=O)N3CCCCC3)ccc1-2)N1CCCCC1	95*	-106*	87*	86*	100*	91*	/	82*	103*
CC(=O)OC1COC(OC(C)=O)CO1 (configuration not stated)	/	8	-2	11	-14	-2	/	/	/
O=C(O)CSc1ncnc2scc(-c3ccccc3)c12	-1	6	14	-142	9	10	/	/	/
O=c1c2ccccc2cnn1-c1ccc(Br)cc1	32	10	-174	-227	-26	20	/	/	/
O=C(CN1CCCc2ccccc21)N/N=C/c1c(O)ccc2ccccc12	39	-3	-30	-23	5	43	97*	/	/
CCCC(=O)NC(c1ccc(Cl)cc1Cl)c1ccc2cccnc2c1O (configuration not stated)	/	-7	12	59*	-9	4	85*	/	/
O=C(CCCN1C(=O)/C(=C/c2ccccc2)SC1=S)Nc1cccc(O)c1	5	-9	73*	78*	8	0	103*	/	/
